Screens: PubChem, National Center for Advancing Translational Sciences (NCATS)
L3MBTL1 inh: inhibitors of human L3MBTL1; actives 0.66% (n = 230,000); Potency, µM (highest dose often 57.1 µM), most hits filed as inhibitors; Q9Y468; AlphaScreen L3MBTL1–H3K9me1 peptide binding; note: nearly all actives have a fitted effect of over 60% in size
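AlphaScreen assay: L3MBTL1 (50 nM final) was preincubated 30 min at room temperature with biotinylated H3(1-15)K9me1 peptide (75 nM final), then 30 min with library compounds; streptavidin donor and nickel chelate acceptor beads (10 ug/mL final) added, 30 min dark.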
KDM4E inh: blocks human JMJD2E demethylase activity; B2RXH2; actives 1.6% (n = 230,000); JMJD2E catalytic domain, FDH-coupled NADH fluorescence (FDH is formaldehyde dehydrogenase); AID 2147; Potency, µM (series often up to 57.1 µM), hits mostly inhibitors; active = well fitted inhibition curve with a large enough effect, not every such curve was filed as active; inconclusive = small, poorly fitted or top-dose-only effect, or another doubt; inactive = no such curve, though single readings can be large or run the other way; note: nearly all actives have a fitted effect of over 50% in size
APE1 inh: APE1 (human) endonuclease inhibition. actives 0.35% (n = 350,000). recombinant APE1, TAMRA/BHQ-2 abasic DNA cleavage fluorescence. P27695. Potency, µM (highest dose often 65.8 µM), usual class: inhibitors; note: nearly all actives have a fitted effect of over 55% in size
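Compound pre-exposure to 0.75 nM APE1, 15 min at ambient temperature. Reaction initiated with 50 nM TAMRA/BHQ-2 THF substrate, read immediately in kinetic mode, 525 nm excitation, 598 nm emission.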
BLM helicase inh: Bloom syndrome helicase (human) inhibition. P54132. recombinant BLM DNA unwinding, fluorescence dequenching. Potency, µM (highest dose often 56.1 µM), hits mostly inhibitors. actives 0.2% (n = 350,000); note: nearly all actives have a fitted effect of over 35% in size
TDP1 block: inhibitors of human tyrosyl-DNA phosphodiesterase TDP1; Q9NUW8; recombinant TDP1, AlphaScreen DNA substrate cleavage; Potency, µM (titrated, usually from 130 µM), usual class: inhibitors; actives 0.28% (n = 350,000); AID 485290; note: nearly all actives have a fitted effect of over 40% in size
Target sequence (Q9NUW8 whole entry, looked up): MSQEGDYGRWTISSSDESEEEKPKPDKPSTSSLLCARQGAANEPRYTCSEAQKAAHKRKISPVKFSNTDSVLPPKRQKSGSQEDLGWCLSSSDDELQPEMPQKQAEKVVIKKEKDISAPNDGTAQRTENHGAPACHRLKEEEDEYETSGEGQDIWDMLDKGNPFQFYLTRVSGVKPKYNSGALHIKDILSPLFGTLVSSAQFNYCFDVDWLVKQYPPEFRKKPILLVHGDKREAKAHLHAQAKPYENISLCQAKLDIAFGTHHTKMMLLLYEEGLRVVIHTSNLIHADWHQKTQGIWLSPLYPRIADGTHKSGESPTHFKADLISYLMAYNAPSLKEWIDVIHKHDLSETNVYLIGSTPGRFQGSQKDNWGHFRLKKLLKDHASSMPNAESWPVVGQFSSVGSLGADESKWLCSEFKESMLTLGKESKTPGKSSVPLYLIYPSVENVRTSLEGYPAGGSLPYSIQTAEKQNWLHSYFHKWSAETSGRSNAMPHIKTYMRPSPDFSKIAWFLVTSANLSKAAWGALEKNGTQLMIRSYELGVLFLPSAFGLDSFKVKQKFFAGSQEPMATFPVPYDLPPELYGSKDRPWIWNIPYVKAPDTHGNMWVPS
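Recombinant E. coli-expressed Tdp1 (1 nM) preincubated with compound 15 min at RT, then 5'-biotin/3'-phosphotyrosine-FITC DNA substrate (15 nM) added for 5 min. AlphaScreen beads (10 ug/ml) added, 10 min RT; tyrosine-FITC cleavage read as signal loss.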
RECQ1 helicase: blocks DNA unwinding by human RECQ1. AID 2549. Potency, µM (top dose mostly 57.3 µM), most hits filed as inhibitors. P46063. RECQ1 DNA unwinding, red fluorescence kinetic read. actives 0.54% (n = 240,000); note: nearly all actives have a fitted effect of over 30% in size
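50 nM RECQ1T1 preincubated 15 min with compound in Tris pH 8.0 buffer with MgCl2, DTT, Tween-20 and 2.5 ug/ml poly(dI-dC); started with 200 nM TAMRA/BHQ-2 forked duplex and 2 mM ATP. Unwinding read as fluorescence (525/598 nm), two reads 2 h apart.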
A number is an active result; n = inactive; u = inconclusive; x = not tested or not shown; ! = repeats disagree; [ ] = another dose, or the depositor's remark. Shown is part of a subset that was picked to be rich in hits. Unless noted, calls come from the whole dose curve; as a rule, active = well fitted curve in the direction sought with a large enough effect; inconclusive = small, poorly fitted or top-dose-only effect, or another doubt; inactive = no such curve, though single readings can be large; an effect the other way counts as inactive or inconclusive.

SMILES | L3MBTL1 inh | KDM4E inh | APE1 inh | BLM helicase inh | TDP1 block | RECQ1 helicase
O=C(O)c1cc(N=Nc2ccc(O)c(C(=O)O)c2)ccc1O | x | x | x | n | x | x
Cc1c(NC(=O)C(C)OC(=O)COc2ccccc2)c(=O)n(-c2ccccc2)n1C (centres undefined) | n | n | n | n | n | n
O=C(N/N=C\c1ccc([N+](=O)[O-])o1)c1cncc(Br)c1 | x | n | n | n | x | n
COc1cccc(-c2nccc(NC3CCNCC3)n2)c1 | x | n | n | n | 20µM | n
O=C(O)c1cc(N=Nc2ccc(-c3ccc(N=Nc4ccc(O)c(C(=O)O)c4)cc3)cc2)ccc1O | x | x | 8.9µM | 18µM | u | 20µM
CCOc1cccc(CC(=O)N2CCc3c([nH]c4ccccc34)C2c2ccccc2)c1OCC (centres undefined) | x | x | x | n | n | x
Cc1cccc2sc(NC(=O)C3CCN(S(=O)(=O)c4cc([N+](=O)[O-])ccc4Cl)CC3)nc12 | u | 13µM | n | n | n | n
COc1ccc(C2(CNC(=O)C(=O)Nc3ccc(F)cc3)CCCC2)cc1OC | x | x | x | n | n | x
COc1ccc(C2Oc3ccccc3C(=O)N2Cc2ccccc2)cc1COc1ccc(NC(C)=O)cc1 (centres undefined) | x | x | x | x | n | x
NC(=O)C1CCN(c2nc(-c3ccc(Cl)cc3)cs2)CC1 | x | x | n | x | x | x
Nc1cn(C2OC(CO)C(O)C2O)c(=O)[nH]c1=O (centres undefined) | n | x | 19µM | n | 56µM | x
CCN(c1ccc(F)cc1)S(=O)(=O)c1ccc2[nH]cc(C(=O)NCCCN3CCOCC3)c(=O)c2c1 | x | u | u | n | n | n
CN1CCN(Cc2cc(COCc3ccccc3)c3cccnc3c2O)CC1 | 14µM | 8.9µM | n | n | n | n
CC(C)=CCC/C(C)=C/CO/N=C1/[C@H]2O[C@@H]2[C@@H](O)[C@H]2[C@H]1CCn1c(=O)n(-c3ccccc3)c(=O)n12 | x | x | n[12.4 µM] | n[12.4 µM] | n[21 µM] | n[11.5 µM]
CN(Cc1ccco1)c1ccnc(-c2ccoc2)n1 | x | 25µM | n | n | 3.5µM | n
COc1ccc(NC(=O)c2cc3c(C)nn(-c4ccccc4)c3s2)c(OC)c1 | x | x | x | n | x | x
COc1cc(/C=C2\C(=O)NN(c3ccccc3)C2=O)cc([N+](=O)[O-])c1O | x | n | u | n | u | n
COc1ccc(C(=O)Oc2c(CN3CCOCC3)cc(Cl)c3cccnc23)cc1OC | x | x | x | x | n | x
Cc1c(P(=S)(c2ccccc2)c2ccccc2)[n+]2ccccc2n1CCCc1ccccc1 | x | x | x | x | n | x
Cc1nc2ccc(N=NC3=C(O)CC(C)(C)CC3=O)cc2s1 | n | n | n | n | n | n
COc1ccc(Cl)cc1N1C(=O)CC(N2CCc3ccccc32)C1=O (centres undefined) | x | n | n | n | n | n
CC(C)COCC(CN(Cc1ccccc1)c1ccccc1)N1CCCC1 (centres undefined) | x | 14µM! | n | n | n | n
CC(/C=C1\SC(=S)N(CC(=O)O)C1=O)=C\c1ccccc1 | n | n | n | n | n | n
O=C(/C=C/c1cccs1)Nc1scc(-c2ccccc2)c1C(=O)O | x | 5µM | u | u | 32µM | n
O=C1C=C(c2ccc3cc[nH]c3c2)C[C@@H](c2ccc3c(c2)OCO3)C1 | 32µM | x | 12µM | x | u | x
SMILES | L3MBTL1 inh | KDM4E inh | APE1 inh | BLM helicase inh | TDP1 block | RECQ1 helicase
CCNC(=S)N/N=C1\C(=O)c2cccc3cccc1c23 | x | n | n | n | n | n
CCC1(c2ccc(O)cc2)NC(=O)N(C)C1=O (centres undefined) | x | x | u | n | n | n
CC(=O)C1=C(c2ccccc2)NC(=S)NC1c1cc(Cl)c(OC(C)C)c(Cl)c1 (centres undefined) | n | n | n | n | n | n
COc1cc(/C=C2/C(=O)NN(c3ccc(Cl)cc3)C2=O)cc(OC)c1O | x | x | n | n | x | x
CN1CCN(C(=O)C2=C[C@H](c3csc4ccccc34)C[C@H](OCCCCO)O2)CC1 | n | 22µM | n | n | n | n
Cc1ccc(OCC(=O)N/N=C\c2ccc(-c3cccc(C(=O)O)c3)o2)c(C)c1 | 5.62µM | n | n | n | n | n
CC[C@]12c3[nH]c4cc(-c5ccco5)ccc4c3CCN1C(=O)[C@@H](CC(=O)NCCC1=CCCCC1)C[C@@H]2C(=O)N1CCN(C(=O)c2ccco2)CC1 | 20µM | x | n | x | n | x
S=c1[nH]nc(-c2ccccc2)n1/N=C/C=C/c1ccco1 | u | n | n | n | n | n
C=CCNC(=S)Nc1ccc2nsnc2c1 | n | u | n | n | n | n
Cc1cc(Cl)ccc1N=c1ssnc1Cl | x | 11µM | n | n | n | n
Oc1ccc(-c2csc(-c3cccnc3)n2)cc1O | x | 14µM | 16µM | n | x | n
c1ccc2[nH]c(NCCCc3cnc[nH]3)nc2c1 | x | x | n | n | n | n
O=C(NCc1ccc(/C=c2\sc3n(c2=O)CCN=3)o1)C(=O)Nc1ccccc1 | 25.1µM | n | n | n | n | n
O=C(NC1CCCCC1)C(c1ccc(O)c(O)c1)N(C(=O)Cn1nnc2ccccc21)c1cccc(O)c1 (centres undefined) | u | 16µM | n | n | n | n
CC[C@H](C)N | x | x | n | n | n | n
CCN(CC)S(=O)(=O)c1ccc(N2CCOCC2)c(NC(=O)c2cccc3ccccc23)c1 | n | u | n | n | n | n
COc1ccc(NC(=O)c2ccc3c(SCC(=O)O)c4c(nc3c2)CCCC4)cc1Cl | n | n | n | n | n | n
Cc1cccc(N/N=C/c2ccc(O)c(O)c2O)c1 | u | 3.2µM | u | n | n | n
S=c1[nH]nc(-c2cccnc2)n1/N=C/C=C/c1ccco1 | 22µM | n | n | 20µM | 40µM | u
O=C(CN1C(=O)/C(=C/c2ccco2)SC1=S)Nc1ccc(C(=O)O)c(O)c1 | x | x | u | n | x | x
COc1ccc(N2CCN(CC(O)COC(C)(C)C)CC2)cc1 (centres undefined) | n | 25µM | n | n | n | n
O=S(=O)(O)c1ccc2c(N=Nc3ccc(S(=O)(=O)O)c4ccccc34)c(O)c(S(=O)(=O)O)cc2c1 | x | x | x | n | u | x
Cc1ccc2c(CC(=O)OCc3cc(=O)n4c(n3)sc3ccccc34)coc2c1 | u | n | u | n | 25µM | u
CCCOc1ccc(Oc2nc(NC)nc(N3CCOCC3)n2)nn1 | x | x | x | n | n | x
